Experimental data as given in PubChem BioAssay (EPA / NIEHS).
Where “and” joins values, the source holds several entries; their conditions need not be identical. Equal values may be shown once. Records with an inconclusive call do not appear. Calls of active or inactive are those of the source. Rule for the calls: active = hit-call score of the fitted dose curve at least 0.9, where 1 is the maximum; inconclusive = response in the unintended direction; inactive = score below 0.9.

Target: Androgen Receptor/SRC-1 Co-activator, AR (gene 367) (UniProt P10275)
Sequence (P10275 whole entry, looked up): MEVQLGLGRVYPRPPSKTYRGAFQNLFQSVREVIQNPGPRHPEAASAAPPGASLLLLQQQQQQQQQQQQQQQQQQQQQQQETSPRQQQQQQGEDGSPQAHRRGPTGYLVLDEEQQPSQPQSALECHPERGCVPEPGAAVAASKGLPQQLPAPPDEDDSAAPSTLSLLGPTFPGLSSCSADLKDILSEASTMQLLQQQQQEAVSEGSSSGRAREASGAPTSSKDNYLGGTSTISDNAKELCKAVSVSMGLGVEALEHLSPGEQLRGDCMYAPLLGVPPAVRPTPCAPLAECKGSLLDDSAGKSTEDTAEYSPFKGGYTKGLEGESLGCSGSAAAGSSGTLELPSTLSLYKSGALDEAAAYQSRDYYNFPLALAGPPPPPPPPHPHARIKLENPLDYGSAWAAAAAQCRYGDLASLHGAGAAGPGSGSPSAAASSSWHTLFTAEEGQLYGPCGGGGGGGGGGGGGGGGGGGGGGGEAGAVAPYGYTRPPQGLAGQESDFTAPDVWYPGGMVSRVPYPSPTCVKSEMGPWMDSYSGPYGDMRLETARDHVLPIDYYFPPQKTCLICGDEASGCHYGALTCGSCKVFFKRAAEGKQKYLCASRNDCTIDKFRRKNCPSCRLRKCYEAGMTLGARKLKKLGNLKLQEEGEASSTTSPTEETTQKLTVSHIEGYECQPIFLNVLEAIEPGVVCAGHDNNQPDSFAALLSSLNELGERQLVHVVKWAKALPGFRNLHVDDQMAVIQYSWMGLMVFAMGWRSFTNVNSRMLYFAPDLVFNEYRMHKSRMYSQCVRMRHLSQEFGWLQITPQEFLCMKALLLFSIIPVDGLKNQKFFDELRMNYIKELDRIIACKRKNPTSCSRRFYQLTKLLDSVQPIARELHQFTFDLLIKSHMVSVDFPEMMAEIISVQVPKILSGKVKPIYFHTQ
Test: OT_AR_ARSRC1_0960: Odyssey Thera (OT) 16-hour HEK293T Protein-Complementation Assay for Androgen Receptor/SRC-1 Co-activator (AID 2283353);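 note: actives raise the signal above DMSO so potency reflects increased AR and SRC-1 complex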
Procedure, shortened: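 Readout: 488 nm nuclear-to-cytoplasmic fluorescence ratio from imaging of at least 400 cells per image, 16 h post-dose. Reporter is Venus YFP complementation between AR and SRC-1 fusions, stably expressed in HEK293T; activity scored upward relative to DMSO.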

Row | Structure (SMILES) | outcome | AC50
1 | ClC1(Cl)C2(Cl)C3(Cl)C4(Cl)C(Cl)(Cl)C5(Cl)C3(Cl)C1(Cl)C5(Cl)C24Cl (centres undefined) | inactive | 
2 | CC(C)c1cccc(C(C)C)c1O | inactive | 
3 | Cc1ccc2ccccc2c1C | inactive | 
4 | COP(=O)(OC)OC | inactive | 
5 | O=c1[nH]c(=O)[nH]c(=O)[nH]1 | inactive | 
6 | O=[N+]([O-])c1ccc(O)c([N+](=O)[O-])c1 | inactive | 
7 | c1cc[c]([Hg][c]2ccccc2)cc1 |  | 41.9 µM (active)

Target: Androgen Receptor/SRC-1 Co-activator, AR (gene 367) (UniProt P10275)
Test: OT_AR_ARSRC1_0480: Odyssey Thera (OT) 8-hour HEK293T Protein-Complementation Assay for Androgen Receptor/SRC-1 Co-activator (AID 2283354);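 note: hits raise the complementation signal above DMSO so AC50 marks enhancers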
Procedure, shortened: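 After 8 h dosing, stably expressing HEK293T cells with split-Venus AR/SRC-1 fusions were imaged (488, 635nm). The 488nm N/C ratio per image gave the endpoint, analysed in the positive direction against DMSO.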

Row | Structure (SMILES) | outcome | AC50
8 | ClC1(Cl)C2(Cl)C3(Cl)C4(Cl)C(Cl)(Cl)C5(Cl)C3(Cl)C1(Cl)C5(Cl)C24Cl (centres undefined) | inactive | 
9 | CC(C)c1cccc(C(C)C)c1O | inactive | 
10 | Cc1ccc2ccccc2c1C | inactive | 
11 | O=c1[nH]c(=O)[nH]c(=O)[nH]1 | inactive | 
12 | O=[N+]([O-])c1ccc(O)c([N+](=O)[O-])c1 | inactive | 
13 | C=CCc1ccc(OC)cc1 | inactive | 
14 | c1cc[c]([Hg][c]2ccccc2)cc1 |  | 32.2 µM (active)

Target: Estrogen receptor (Homo sapiens) + Estrogen receptor beta (Homo sapiens) (UniProt P03372+Q92731)
Sequence (P03372 whole entry, looked up, the tested form may be a part): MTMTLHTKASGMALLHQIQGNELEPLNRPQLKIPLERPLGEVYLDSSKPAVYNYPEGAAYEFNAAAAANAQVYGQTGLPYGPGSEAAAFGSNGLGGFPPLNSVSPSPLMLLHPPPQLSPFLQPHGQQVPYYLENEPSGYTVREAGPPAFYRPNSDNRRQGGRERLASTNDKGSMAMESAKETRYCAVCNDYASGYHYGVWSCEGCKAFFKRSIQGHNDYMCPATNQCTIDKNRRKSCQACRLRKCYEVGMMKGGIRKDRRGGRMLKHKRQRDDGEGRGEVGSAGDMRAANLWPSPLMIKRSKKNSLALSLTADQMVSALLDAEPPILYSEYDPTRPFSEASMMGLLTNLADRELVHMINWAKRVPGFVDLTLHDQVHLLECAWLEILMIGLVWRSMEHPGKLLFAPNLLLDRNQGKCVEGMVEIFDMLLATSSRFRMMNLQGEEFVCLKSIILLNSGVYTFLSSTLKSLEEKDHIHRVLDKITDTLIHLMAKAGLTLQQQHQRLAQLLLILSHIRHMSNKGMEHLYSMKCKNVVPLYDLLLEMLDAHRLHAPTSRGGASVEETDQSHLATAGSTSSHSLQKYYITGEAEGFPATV
Sequence (Q92731 whole entry, looked up, the tested form may be a part): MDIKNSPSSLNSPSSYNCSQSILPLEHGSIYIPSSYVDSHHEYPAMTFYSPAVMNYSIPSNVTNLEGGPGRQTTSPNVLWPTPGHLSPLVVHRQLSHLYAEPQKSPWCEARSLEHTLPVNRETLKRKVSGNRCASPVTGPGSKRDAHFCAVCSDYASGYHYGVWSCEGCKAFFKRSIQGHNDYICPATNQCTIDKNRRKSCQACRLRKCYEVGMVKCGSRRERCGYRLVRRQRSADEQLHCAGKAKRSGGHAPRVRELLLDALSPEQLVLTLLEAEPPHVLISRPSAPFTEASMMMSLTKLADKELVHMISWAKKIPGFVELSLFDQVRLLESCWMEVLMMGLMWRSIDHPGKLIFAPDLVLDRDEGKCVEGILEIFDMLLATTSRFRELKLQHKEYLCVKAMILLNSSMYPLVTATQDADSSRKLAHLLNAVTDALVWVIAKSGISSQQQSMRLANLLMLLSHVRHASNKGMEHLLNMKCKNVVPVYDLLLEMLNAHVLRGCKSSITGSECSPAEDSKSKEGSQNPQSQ
Test: OT_ER_ERaERb_1440: Odyssey Thera (OT) 24-hour HEK293T Protein-Complementation Assay for Estrogen Receptor-alpha/-beta Homodimer (AID 2283356);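 note: heteromer of ER alpha and ER beta binding domains; hits raise reporter fluorescence and both agonists and antagonists give an increase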
Procedure, shortened: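 24 h exposure; HEK293T PCA cells with ERα/ERβ LBD fragments; signal rise in nuclear or whole-cell fluorescence over vehicle.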

Row | Structure (SMILES) | outcome
15 | C=CC#N | inactive
16 | C=C(C)C#N | inactive
17 | CC(C#N)CCC#N (centres undefined) | inactive
18 | COc1ccc(C=O)cc1OC | inactive
19 | [O-][Cl+2]([O-])O | inactive
20 | CC(C)c1cccc(C(C)C)c1O | inactive
21 | Cc1ccc2ccccc2c1C | inactive
22 | Cn1sc(Cl)cc1=O | inactive
23 | OCc1ccco1 | inactive
24 | O=[N+]([O-])c1ccc(O)c([N+](=O)[O-])c1 | inactive
25 | CC1(C)Cc2cccc(O)c2O1 | inactive
26 | N#CN=C(N)N | inactive
27 | c1cc[c]([Hg][c]2ccccc2)cc1 | inactive

Target: Estrogen receptor beta (Homo sapiens) (UniProt Q92731)
Sequence (Q92731 whole entry, looked up): as the sequence (Q92731 whole entry, looked up, the tested form may be a part) above
Test: OT_ER_ERbERb_0480: Odyssey Thera (OT) 8-hour HEK293T Protein-Complementation Assay for Estrogen Receptor-beta/-beta Homodimer (AID 2283357);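 note: active means signal gain over DMSO baseline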
Procedure, shortened: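 Fluorescence gain from complemented reporter fragments on ER-beta LBD homodimer in HEK293T was quantified against DMSO controls after 8 h treatment, fixation in 4% formaldehyde and Draq5 staining.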

Row | Structure (SMILES) | outcome | AC50
28 | CN(C)N=O | inactive | 
29 | C=CC#N | inactive | 
30 | C=C(C)C#N | inactive | 
31 | CCCCCCCCc1ccc(O)cc1 |  | 12.2 µM (active)
32 | CC(C)(C)CC(C)(C)c1ccc(O)cc1 |  | 817 nM (active) and 676 nM (active) and 702 nM (active)
33 | CC(C#N)CCC#N (centres undefined) | inactive | 
34 | COc1ccc(C=O)cc1OC | inactive | 
35 | CC(C)c1cccc(C(C)C)c1O | inactive | 
36 | Cc1ccc2ccccc2c1C | inactive | 
37 | Cn1sc(Cl)cc1=O | inactive | 
38 | OCc1ccco1 | inactive | 
39 | O=C(O)C(F)(F)C(F)(F)C(F)(F)C(F)(F)C(F)(F)C(F)(F)F | inactive | 
40 | O=c1[nH]c(=O)[nH]c(=O)[nH]1 | inactive | 
41 | Oc1cccc2cccnc12 | inactive | 
42 | CC1(C)Cc2cccc(O)c2O1 | inactive | 
43 | C=CCc1ccc(OC)cc1 | inactive | 
44 | N#CN=C(N)N | inactive | 
